Rows were chosen to be rich in hits. Some 6% of all compounds tested hit in one or more screens of this group.
D1 antag = Antagonist of Human D 1 Dopamine Receptor: qHTS | activity change, negative = inhibition, % at 10 µM | actives 3.2% (n = 360,000) | HEK293 TREx D1 cells, calcium flux, dopamine EC80; stronger effect = lower value; in the data active means activity change below about -30%; further: on the % scale 0 is the no-effect control and ±100 the full control effect
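Cells carrying a force-coupled, tetracycline-inducible human D1 receptor report calcium flux. Each well gets a 10 s baseline, compound with 180 s monitoring, then an EC80 dopamine stimulus with a second 180 s kinetic read.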
D3 antag = qHTS of D3 Dopamine Receptor Antagonist: qHTS; D(3) dopamine receptor (Homo sapiens), P35462; D3R cells, DiscoveRx beta-arrestin luminescence, antagonist mode; stronger effect = lower value; max response, negative = inhibition, %; actives 2.5% (n = 360,000); in the data active means max response below about -50%; inconclusive means no clear call, values can overlap the other calls; further: on the % scale 0 is the no-effect control and ±100 the full control effect
Target sequence (P35462 whole entry, looked up): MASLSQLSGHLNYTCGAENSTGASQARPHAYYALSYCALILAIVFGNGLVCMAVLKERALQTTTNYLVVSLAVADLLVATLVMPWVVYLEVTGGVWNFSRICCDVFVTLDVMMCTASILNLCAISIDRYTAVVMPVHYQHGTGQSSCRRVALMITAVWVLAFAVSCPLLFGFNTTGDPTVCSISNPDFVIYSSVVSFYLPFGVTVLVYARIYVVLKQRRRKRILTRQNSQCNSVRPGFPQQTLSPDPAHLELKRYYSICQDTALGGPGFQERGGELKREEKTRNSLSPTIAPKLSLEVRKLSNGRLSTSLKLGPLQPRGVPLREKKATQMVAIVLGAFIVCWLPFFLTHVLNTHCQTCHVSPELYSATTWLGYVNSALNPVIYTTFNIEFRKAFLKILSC
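Cells plated overnight at 1500 cells/well, then exposed to library compounds with dopamine controls for 90 minutes at 37 degrees C. DiscoveRx reagent added for 30–60 minutes at room temperature; luminescence read, quantitative HTS format.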
D1 PAM = Potentiators of Human D1 Dopamine Receptor: qHTS. potentiation, % at 10 µM. HEK293 TREx D1 cells, calcium flux, dopamine EC20 potentiation. actives 0.036% (n = 360,000). D(1A) dopamine receptor (Homo sapiens), P21728; in the data active means potentiation above about 30%; further: 0% is about no effect
D1 agonist = Allosteric Agonists of the Human D1 Dopamine Receptor: qHTS; D(1A) dopamine receptor (Homo sapiens), P21728; HEK293 T-REx D1 cells, calcium flux, agonist mode; activation, % at 2 µM; actives 1% (n = 360,000); in the data active means activation above about 30%; further: 0% is about no effect
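Inducible HEK293 T-REx D1 cells, force-coupled to calcium signalling, were plated at 4000 cells/well with tetracycline and held overnight at 30 C. After no-wash calcium dye loading, compound-evoked calcium rise over 180 s flagged agonists.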
D3 ag = qHTS of D3 Dopamine Receptor Agonist: qHTS; D(3) dopamine receptor (Homo sapiens), P35462; D3R DiscoveRx beta-arrestin cells, luminescence, 90 min; max activation, %; actives 0.58% (n = 410,000); AID 652048, 2013; in the data active means max activation above about 30%; further: 0% is about no effect
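Agonist mode: compounds and dopamine controls were applied to plated cells for 90 min at 37 degrees C after an overnight attachment at 1500 cells/well. Luminescent read-out followed 30 - 60 minutes at room temperature with DiscoveRx detection reagent.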
* = called active by the depositor; ? = inconclusive; · = no result shown.

SMILES	D1 antag	D3 antag	D1 PAM	D1 agonist	D3 ag
CSc1ccccc1NC(=O)COC(=O)c1ccc(-n2nc(C)cc2C)cc1	·	-1	·	·	6
COc1ccc(C(NC(=O)C2CCN(CCCc3ccccc3)CC2)c2ccccn2)cc1 (centres undefined)	·	-22	·	·	6
CCCCn1nnnc1C(c1ccccc1)N1CCCN(Cc2ccc(F)cc2)CC1 (centres undefined)	·	-69*	·	·	-13
O=c1oc(-c2cccs2)nc2c1cnn2-c1ccccc1	15	-56*	-1	2	0
CCN1CCN(C(=O)c2ccc3c(c2)N(Cc2ccccc2F)C(=O)c2ccccc2S3(=O)=O)CC1	6	-61*	-1	-1	-18
Cc1cccc(C(O)c2ncc(-c3ccccc3)[nH]2)c1C (centres undefined)	·	-30	·	·	-11
CCOC(=O)C1=C(CNCCOc2ccc(OC)cc2)NC(=O)NC1c1ccc2c(c1)OCO2 (centres undefined)	-33*	-7	-3	9	3
COc1ccccc1CNC(=O)CN1C(=O)c2ccc([N+](=O)[O-])cc2C1=O	-2	15	-2	1	1
C/C(=N\NC(=O)CNC(=O)C(c1ccccc1)c1ccccc1)c1ccccc1	-19	-7	-9	1	1
Cc1ccc2nc(Cl)c(C3CC(c4cccs4)=NN3C(=O)CCCC(=O)O)cc2c1 (centres undefined)	4	12	-2	3	32*
CC(=O)Nc1ccc(Sc2ncccc2C(=O)Nc2ccc(F)cc2)cn1	3	20	2	99*	-4
Cc1cc(Nc2ccc(F)cc2)nc(-n2nc(C)cc2C)n1	9	·	1	1	7
CC(C)[C@@H]1CN=C(N)N1C[C@@H]1CCCN1C[C@H](C)N1C[C@@H](Cc2ccccc2)N(CCc2ccc(Cl)c(Cl)c2)C1=N	·	-60*	·	·	-20
Cc1ccc(CNC(=O)c2ccc3c(c2)c(C)c(C)n3Cc2ccccc2)o1	-28	·	-7	5	-17
CC(C)(C)NC(=S)Nc1cccc(C(F)(F)F)c1	-1	3	-9	31*	1
CCOC(=O)CS(=O)(=O)c1ccccc1	0	4	-7	3	0
CCOC(=O)N1CCC(NC(=O)c2ccc3c(c2)N(Cc2ccc(Cl)cc2)C(=O)c2ccccc2S3=O)CC1 (centres undefined)	3	·	2	9	-6
N#Cc1nc(Nc2cc(F)cc(F)c2)c2ncn(C3CCCC3)c2n1	1	·	3	3	·
CSCc1cc(N(C)c2ccccc2)nc(-c2ccccn2)n1	-3	-75*	-5	2	-11
CCC1(C)SC(N)=NN1C(C)=O (centres undefined)	12	11	2	1	4
CC(=O)OCCN(C)c1cc(SC(C)C)c2nonc2c1[N+](=O)[O-]	-16	-2	-6	11	2
OC(CN1CCN(Cc2ccccc2)CC1)c1ccccc1 (centres undefined)	2	-22	-4	2	-2
O=C(COc1ccc(/C=N/NC(=O)c2ccccc2O)cc1)Nc1ccc([N+](=O)[O-])cc1	-25	10	-4	2	41*
COc1ccc(CCCc2nnc(SCC(=O)Nc3cccc(C)c3)o2)cc1C	-18	·	-1	6	-7
COc1ccc(C(=O)NNC(=O)c2ccc3ccccc3c2O)cc1	-2	4	-1	2	10
C=CCn1c(=O)/c(=C/c2cc(OC)c(OC)c(OC)c2)s/c1=C(/C#N)c1nc2ccccc2n1C	-23	-51*	5	18	7
